# Source: the supplement of paper PMC10981050
# Several values for one entry are separate records, joined by “and”; a condition that tells them apart may be missing. Equal values may be shown once. Where a name gives a salt, the structure may show the parent alone.
# Key:
# Test in all cases: cell viability relative to vehicle control; higher = less cytotoxic
# Conditions in all cases: 10 µM
# [1] = tested on: K562
# In short: (§1)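 Mutant clones made by CRISPR editing and their isogenic wild-type counterparts, from four leukaemia lines, were exposed to a single 10 µM dose of each library compound for 48 h. The supernatant was then removed and CellTiter-Glo luminescence was read. Viability was reported as percent of the on-plate vehicle control.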
# [2] = tested on: MARIMO
# In short: as §1
# [3] = tested on: MOLM14
# In short: as §1
# [4] = tested on: OCI-AML2
# In short: as §1
Compound,cell viability ([1]; SRSF2 genotype: SRSF2 P95H/wt),cell viability ([1]; SRSF2 genotype: SRSF2 wt/wt) [%],cell viability ([2]; SRSF2 genotype: SRSF2 P95H/wt) [%],cell viability ([2]; SRSF2 genotype: SRSF2 wt/wt) [%],cell viability ([3]; SRSF2 genotype: SRSF2 P95H/wt) [%],cell viability ([3]; SRSF2 genotype: SRSF2 wt/wt) [%],cell viability ([4]; SRSF2 genotype: P95H/wt) [%],cell viability ([4]; SRSF2 genotype: wt/wt) [%]
Cc1cc(-c2nc(-c3ccc(OC(F)(F)F)cc3)no2)nn1Cc1ccnc(N2CCN(C3CC3)CC2)c1,61.8% and 46.9%,54.1,63,53.7,63.5,51.8,52.2,46.9
COc1ccc(-c2cc(=O)c3c(OC)c(OC)c(OC)c(OC)c3o2)cc1 [Tangeretin (Tangeritin)],95.5% and 98.4%,103,91.7,90.8,96,102,82.9,88.1
CCN(CC)CC(=O)Nc1c(C)cccc1C [Lidocaine hydrochloride],102% and 103%,106,101,107,99.3,102,100,97.1
CCC[C@H](N[C@H]1CCc2cc(F)cc(F)c2C1)C(=O)Nc1cn(C(C)(C)CNCC(C)(C)C)cn1,78% and 88.1%,88.7,74.3,86.2,78,88.8,73.3,72.3
O=C(Nc1ccc2c(O)cc(S(=O)(=O)O)cc2c1)Nc1ccc2c(O)cc(S(=O)(=O)O)cc2c1,103% and 108%,99.1,110,101,101,104,112,111
CCOC(=O)c1csc(Nc2ccc(Cl)cc2)n1,97.1% and 103%,92.5,81,92.8,111,111,75.6,71.8
NCCCNCCCCNCCCN [Spermine],104% and 102%,104,103,111,100,103,101,106
CN1CCN(CCCNc2ncc(Cl)c(-c3cc4c(C(=O)NC5CC5)cccc4s3)n2)CC1,97.4% and 98.7%,93.2,81.4,85.8,58.8,79.9,68.8,72.7
CCN(CC)CC#CCOC(=O)C(O)(c1ccccc1)C1CCCCC1 (configuration not stated) [Oxybutynin (Ditropan)],97.7% and 102%,104,82.9,95.9,83.5,100,91.8,87
C[C@@H](O)[C@H]1C(=O)N2C(C(=O)O)=C(S[C@@H]3CN[C@H](CNS(N)(=O)=O)C3)[C@H](C)[C@H]12 [Doripenem],98.4% and 92.9%,97.5,93.2,102,99.7,98.3,89.2,99
O=C1NC(=O)/C(=C/c2ccc3c(c2)OC(F)(F)O3)S1,103% and 97.1%,98.1,101,99.8,96.9,101,95.3,103
COc1cc(O)c(C(=O)c2ccccc2)cc1S(=O)(=O)O [Sulisobenzone],99.1% and 89.9%,94.3,95.4,104,97.8,101,88.7,104
CC(C)(CCCCCC(O)CCCCCC(C)(C)C(=O)O)C(=O)O,103% and 96.8%,102,106,106,104,104,97.5,108
"C=C(C)C1CC=C(C)CC1 (single isomer, unassigned; (+)) [(+)-Dipentene]",114% and 103%,116,104,108,110,108,109,115
CC1(C)C=C(CN2C/C(=C\c3ccc(F)cc3)C(=O)/C(=C/c3ccc(F)cc3)C2)C(C)(C)N1O,1.83% and 3.61%,1.04,0.52,1.15,0.27,0.28,0.24,0.32
N#Cc1c(NC(=O)c2cccc3ccccc23)sc2c1CCCC2 [JNK inhibitor IX],16.2% and 37.1%,34.9,6.04,9.03,14.5,3.68,8.78,12.3
CC1=C(C(=O)OC2CCCCC2)C(c2ccc([N+](=O)[O-])cc2)C2=C(CC(C)(C)CC2=O)N1 (configuration not stated),30.9% and 13.9%,47.4,84.3,66,10.5,13.7,52.6,43.5
O=c1cc(-c2ccc(O)c(O)c2)oc2cc(O)c([C@@H]3O[C@H](CO)[C@@H](O)[C@H](O)[C@H]3O)c(O)c12 [Homoorientin],90.2% and 85%,84.1,83.8,90,83.2,90,86.7,88.7
COc1cc2ncnc(Oc3ccc(CC(=O)Nc4cnn(C(C)C)c4)cc3)c2cc1OC,74.8% and 98.4%,72.4,113,107,16.1,14.1,36.1,42.4
CN1CCC(NC(=O)c2cc(-c3c(O)cc(O)cc3Oc3ccc([N+](=O)[O-])cc3)on2)CC1,17.4% and 26.5%,23.6,29.8,23.9,1.68,1.87,17.5,19.7
CCOc1cc2ncc(C#N)c(Nc3ccc(OCc4ccccn4)c(Cl)c3)c2cc1NC(=O)/C=C/CN(C)C [Neratinib (HKI-272)],68.5% and 66.3%,62.6,42.1,41.8,54.1,53.4,13.3,36.9
CC(C)C(=O)Oc1ccc(CO)cc1[C@H](CCN(C(C)C)C(C)C)c1ccccc1 [Fesoterodine Fumarate],97.2% and 107%,102,91.7,98.4,102,104,113,98

Compound,cell viability ([1]; SRSF2 genotype: SRSF2 P95H/wt),cell viability ([1]; SRSF2 genotype: SRSF2 wt/wt) [%],cell viability ([2]; SRSF2 genotype: SRSF2 P95H/wt) [%],cell viability ([2]; SRSF2 genotype: SRSF2 wt/wt) [%],cell viability ([3]; SRSF2 genotype: SRSF2 P95H/wt) [%],cell viability ([3]; SRSF2 genotype: SRSF2 wt/wt) [%],cell viability ([4]; SRSF2 genotype: P95H/wt) [%],cell viability ([4]; SRSF2 genotype: wt/wt) [%]
CC1(C)CC[C@]2(C(=O)O[C@@H]3O[C@H](CO)[C@@H](O)[C@H](O)[C@H]3O)CC[C@]3(C)C(=CC[C@@H]4[C@@]5(C)CC[C@H](O[C@@H]6O[C@H](C(=O)O)[C@@H](O)[C@H](O)[C@H]6O)C(C)(C)[C@@H]5CC[C@]43C)[C@@H]2C1 [Chikusetsusaponin IVa],100% and 103%,106,103,114,102,105,104,111
Cc1nc(Nc2n[nH]c3c2CN(C(=O)N[C@H](CN(C)C)c2ccccc2)C3(C)C)c2sccc2n1,13.2% and 22.6%,14.3,5.65,3.34,0.49,0.42,0.9,10.7
Oc1ccc(Nc2nc(-c3ccc(Cl)cc3)cs2)cc1,49.4% and 65.5%,66.4,38.8,36.5,40.9,39.6,42.1,42.1
C=C(c1ccc(C(=O)O)cc1)c1cc2c(cc1C)C(C)(C)CCC2(C)C [Bexarotene],84.9% and 95.7%,87.6,85.7,106,89.4,103,33.3,63.5
Cn1cc(-c2ccncc2)c(-c2ccc(OCc3ccc4ccccc4n3)cc2)n1,79.8% and 91.7%,91.2,93,90.4,65,71.4,71.5,68
CCCCOc1ccc(C(=O)Nc2ccc(F)cc2F)cc1,91% and 91.9%,91.8,75.4,88.6,100,110,85.7,92.8
CCN1CCN(Cc2ccc(Nc3ncc(F)c(-c4cc(F)c5nc(C)n(C(C)C)c5c4)n3)nc2)CC1,1.86% and 0.59%,0.69,0.46,0.64,0.3,0.31,0.29,0.39
O=C(c1ccc(F)cc1)N1CCCC(c2nc(-c3ccc(F)cc3)no2)C1 (configuration not stated),75.7% and 78.6%,76.6,66,73.9,80.1,84.1,64.8,72.7
CCN(c1cc(-c2ccc(CN3CCOCC3)cc2)cc(C(=O)NCc2c(C)cc(C)[nH]c2=O)c1C)C1CCOCC1 [Tazemetostat (EPZ-6438)],92.9% and 95%,94.2,93.3,102,89.5,93.3,105,99.6
COc1cc(C=O)cc(OC)c1O [Syringaldehyde],110% and 99.8%,96,102,112,99.2,105,94.8,114
CN(C)C/C=C/C(=O)Nc1cc2c(Nc3ccc(F)c(Cl)c3)ncnc2cc1O[C@H]1CCOC1 [Afatinib (BIBW2992)],8.97% and 5.94%,6.24,1.96,1.37,0.03,0.04,0.06,0.13
COc1cc(Nc2ncc(F)c(Nc3ccc4c(n3)NC(=O)C(C)(C)O4)n2)cc(OC)c1OC [R406(free base)],95% and 101%,104,72.2,85.1,25.2,16,42.1,56.3
CN[C@@H](C)C(=O)N[C@H](C(=O)N1CCC[C@H]1c1nc(C(=O)c2ccc(F)cc2)cs1)C1CCCCC1,84.3% and 92.2%,89.4,70.1,82.2,58.3,82.3,75.8,90.5
COC(=O)c1cc(OC)c(OC)c(OC)c1 [Methyl EudesMate],103% and 105%,100,97.6,109,108,106,102,110
CCCCC(F)(F)[C@@]1(O)CC[C@H]2[C@@H](CC(=O)[C@@H]2CCCCCCC(=O)O)O1 [Lubiprostone],101% and 100%,104,93.9,98,84.5,98.8,83.6,88
O=C(C=Cc1ccccc1)NC(NC(=S)Nc1ccc(Cl)cc1)C(Cl)(Cl)Cl (configuration not stated),81.5% and 86.5%,86.9,102,104,90.4,96,99.1,100
COCCNc1cc(NC(=O)N2CCCc3cc(CN4CCN(C)CC4=O)c(C=O)nc32)ncc1C#N,94% and 103%,89.4,96.9,106,100,98.2,112,109
C[C@@H]1CC[C@H]2C(C)(C)[C@H]3C[C@@]12CC[C@@]3(C)O [Cedrol],106% and 97.2%,96.6,103,107,104,104,98.2,112
COc1cc(N2CCC(N3CCN(C)CC3)CC2)ccc1Nc1ncc(Cl)c(Nc2ccccc2S(=O)(=O)C(C)C)n1,78.8% and 75.5%,72.5,36.4,30.1,7.58,12.7,7.82,16.6
Nc1nc2n[nH]nc2c(=O)[nH]1 [Azaguanine-8],85.3% and 81.8%,82.5,76.2,68.1,82.7,86.6,70.9,54.6
COc1c(O)cc2c(c1O)C(=O)c1c(cc(C)c(O)c1OC)C2=O [Aurantio-obtusin],87% and 81.9%,79.3,84.5,84.3,84.5,88.9,97.9,91.5
NNC(=O)c1ccncc1 [Isoniazid (Tubizid)],106% and 109%,112,101,107,107,106,102,115
